Screening data from PubChem BioAssay.
In the library only some 1.3% were active in any assay of this set; here they are far more common.
GALR2 ag = agonists of human galanin receptor 2 (GALR2). O43603. GALR2-expressing cells, agonist activation read-out. activation, % (test concentration not listed). 140,000 tested, 0.48% active; in the data active = activation above about 5%, passing the limit was not always enough;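 also: 0% = vehicle buffer wells and 100% = reference agonist at full effect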
Target sequence (O43603 whole entry, looked up): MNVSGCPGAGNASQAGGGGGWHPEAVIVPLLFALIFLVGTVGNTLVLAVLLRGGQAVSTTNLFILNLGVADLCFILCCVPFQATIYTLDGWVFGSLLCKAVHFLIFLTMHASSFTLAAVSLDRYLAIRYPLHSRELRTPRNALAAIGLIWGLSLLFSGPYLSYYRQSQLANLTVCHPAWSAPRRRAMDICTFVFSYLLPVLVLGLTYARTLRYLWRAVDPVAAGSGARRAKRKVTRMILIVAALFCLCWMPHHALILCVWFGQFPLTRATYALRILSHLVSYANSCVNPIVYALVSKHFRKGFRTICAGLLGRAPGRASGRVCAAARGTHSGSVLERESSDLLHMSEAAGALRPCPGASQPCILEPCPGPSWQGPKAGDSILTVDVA
cytoskel mod = alters cytoskeleton assembly in HUVEC cells; HUVEC TNFa F-actin phalloidin imaging, high content; inhibition, % at 2 µM; 91,000 tested, 0.18% active;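 active = inhibition above the batch mean plus 3 SD and confirmed as a hit by visual image inspection, cut at about 30% in these data, passing the limit was not always enough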
S1P2 agonist = agonists of human S1P2 receptor; 97,000 tested, 0.46% active; S1P2-expressing cell line, agonist reporter read-out; AID 729; O95136; activation, % at 4.5 µM; in the data active = activation above about 16%;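 also: 0% = vehicle low control and 100% = maximal reference agonist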
S1P2 blocker = antagonists of human S1P2 receptor; O95136; cell-based S1P2 antagonist assay, inhibition at 5 uM; inhibition, % at 5 µM; 97,000 tested, 0.21% active; AID 736; in the data active = inhibition above about 45%;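 also: CRE beta-lactamase reporter cells expressing human S1P2 stimulated with S1P; 0% = agonist at EC80 alone and 100% = agonist plus reference antagonist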
GALR2 antag = blocks the human galanin receptor 2; O43603; GALR2-expressing cells, antagonist mode; inhibition, % at 4 µM; 140,000 tested, 0.39% active;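 also: cells stimulated with galanin 1-16 at roughly its EC80; 0% = agonist challenge control and 100% = basal control without agonist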
GALR2 blk conf = confirmation of human galanin receptor 2 (GALR2) antagonists. shares compounds with GALR2 antag. GALR2-expressing cells, antagonist mode, inhibition. inhibition, % at 4 µM. 480 tested, 60% active. AID 866;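 also: cells stimulated with galanin at about its EC80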
BLA inhib ctr = counter-screen for GALR2 antagonists: beta-lactamase reporter inhibitors. shares compounds with GALR2 antag. CHO NFAT-BLA reporter, beta-lactamase FRET, thapsigargin-stimulated. inhibition, % at 4.2 µM. 480 tested, 36% active. AID 867;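 active = inhibition above the mean inhibition across tested compounds plus 3 SD, cut at about 27% in these data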;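 also: 0% = 500 nM thapsigargin stimulated wells and 100% = unstimulated BSA only wells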
Numbers without * were called inactive; x = not tested or not shown. Rule as the data show it, unless noted: active = inhibition above about 27%; inactive = the rest.

SMILES	GALR2 ag	cytoskel mod	S1P2 agonist	S1P2 blocker	GALR2 antag	GALR2 blk conf	BLA inhib ctr
COc1ccc2[nH]c3c(NCCN(C(C)C)C(C)C)ncnc3c2c1	0.0	32.6	-5.6	-10.9	5.8	x	x
Cc1nn(C)c(C)c1N1C(=O)c2cccc3c(N)ccc(c23)C1=O	-1.1	x	x	x	31.7*	19.8	24.9
CCCNS(=O)(=O)c1ccc(CCC(=O)N2CCN(c3ccc(F)cc3)CC2)cc1	-0.6	x	x	x	-0.9	x	x
COc1ccc(CN(C)Cc2nc3scc(-c4ccccc4)c3c(=O)[nH]2)cc1OC	1.0	x	x	x	1.7	x	x
COc1cccc(CN2CCC(N(CCc3ccccc3)Cc3ccccc3)CC2)c1OC	0.0	x	x	x	3.1	x	x
O=C(Cc1cccs1)Nc1cccc(-c2nc3cc4ccccc4cc3[nH]2)c1	-0.5	x	x	x	27.5*	30.1*	9.9
O=C1c2cccc3c([N+](=O)[O-])ccc(c23)C(=O)N1c1ccccn1	2.1	-85.0	-8.0	67.3*	34.3*	49.0*	43.7*
O=[N+]([O-])c1cc(C=Nc2ccc3ccccc3c2)ccc1Br	-2.4	x	x	x	33.0*	13.5	5.1
O=C(CNc1c(Br)cc(Br)cc1Br)NN=C1CCCCC1	-0.8	x	x	x	8.4	x	x
O=C(CSc1nc2ccccc2c(=O)n1-c1ccccc1Cl)Nc1cccc(S(=O)(=O)N2CCOCC2)c1	0.4	x	x	x	10.9	x	x
CC(C)c1cc(C(C)C)c(S(=O)(=O)NNC(=O)c2ccncc2)c(C(C)C)c1	-0.3	x	x	x	3.5	x	x
CCC(C)NS(=O)(=O)c1ccc(OC)c(Cl)c1Cl (stereo unspecified)	-2.0	-3.6	-1.9	-3.2	1.0	x	x
O=C(O)CCCNC(=O)c1ccccn1	-1.4	x	x	x	-0.7	x	x
Clc1cccc(Cl)c1/C=C/c1nc2ccccc2[nH]1	-1.2	-1.9	-3.7	-5.0	27.4*	29.1*	11.7
COc1ccc2cc(C(=O)NCc3ccco3)c(=O)oc2c1	0.7	13.4	-2.4	-8.5	-9.4	x	x
Cc1nn(Cc2c(Cl)cccc2Cl)c(C)c1N	-0.5	-13.1	-3.4	16.1	-9.0	x	x
CCC1(C(=O)OC)NC(c2ccco2)C2C(=O)N(c3ccc(C)cc3)C(=O)C21 (stereo unspecified)	-2.7	20.6	-4.6	0.2	29.7*	7.4	1.8
CCC(NC(=O)Nc1nnc(C(F)(F)F)s1)(C(F)(F)F)C(F)(F)F	4.3	-27.2	-4.9	74.8*	58.9*	39.4*	16.2
CCOc1ccc(CCNC(=O)COC(=O)/C=C/c2ccc(OCC#N)c(OC)c2)cc1OCC	-1.5	x	x	x	4.4	x	x
c1cc2c(cc1Nc1nc(-c3ccc4c(c3)OCO4)cs1)OCCO2	-1.5	-13.7	-5.0	21.7	0.1	x	x
CCc1ccc2c(c1)C1(NN=C(c3cccc4ccccc34)S1)C(=O)N2 (stereo unspecified)	0.9	2.5	-6.5	27.0	29.4*	13.4	10.2
O=C(OCn1ncc(Br)c(Br)c1=O)c1ccccc1Cl	-3.2	-4.3	-5.4	51.3*	79.1*	94.5*	97.3*
Cc1ccn2c(Nc3ccc4c(c3)OCO4)c(-c3ccccn3)nc2c1	-2.0	x	x	x	30.1*	20.5	25.9
Cc1nn(C)c(C)c1N1C(=O)c2cccc3c(Br)ccc(c23)C1=O	0.7	-15.4	-6.8	45.2	29.1*	30.3*	18.3
CCOC(=O)N1CCN(C(=O)c2ccc(NC(=O)c3ccc(C)cc3)cc2)CC1	1.1	19.7	-7.1	-2.0	28.0*	30.5*	19.1
SMILES	GALR2 ag	cytoskel mod	S1P2 agonist	S1P2 blocker	GALR2 antag	GALR2 blk conf	BLA inhib ctr
Cc1ccc(-n2c(Cl)c(Cl)nc(Cl)c2=O)cc1	1.6	x	x	x	81.2*	92.1*	98.6*
CC(C)OCCCNc1ncnc2c1[nH]c1ccccc12	-3.8	50.5	-13.6	37.2	38.9*	37.2*	12.5
O=C(CCCn1c(=S)[nH]c2cc3c(cc2c1=O)OCO3)N1CCc2ccccc2C1	-4.0	6.9	-2.5	1.9	27.8*	7.0	4.6
O=C1C(Nc2ccccc2)=C/C(=N/S(=O)(=O)c2cccs2)c2ccccc21	5.5*	x	x	x	87.8*	67.4*	71.1*
CNC(=S)N1N=C(c2ccc(Br)cc2)CC1c1ccc(OC)cc1 (stereo unspecified)	-0.9	x	x	x	15.5	x	x
O=C(CCn1c(=S)[nH]c2cc3c(cc2c1=O)OCO3)N1CCc2ccccc2C1	-2.0	-8.9	-2.5	-2.9	-6.1	x	x
CC(=O)c1cn(S(=O)(=O)c2ccccc2)c2ccccc12	0.3	x	x	x	0.7	x	x
CN(C(=O)COC(=O)C1c2ccccc2Oc2ccccc21)C1CCS(=O)(=O)C1 (stereo unspecified)	-1.5	-4.7	-6.3	23.1	1.9	x	x
COCCCNC(=O)c1cc2c(=O)n3cccc(C)c3nc2n(C(C)C)c1=N	6.4	23.3	4.7	-2.9	-6.0	x	x
Cc1ccc(SCC(=O)Nc2ccc(F)cc2[N+](=O)[O-])cc1C	-1.6	x	x	x	-1.3	x	x
c1cncc(-c2nc(NCC3COc4ccccc4O3)c3ccccc3n2)c1 (stereo unspecified)	-0.9	18.1	3.7	-6.6	5.3	x	x
